Experimental data as given in the antibiotic and cytotoxicity screens of Wong et al. (2023).
Among all 39,000 compounds or so, about 3,300 (8.5%) were called active. For the sample, actives were picked, then their nearest neighbours and some compounds at random.

test system: HepG2; assay: cytotoxicity call (relative viability < 0.9); conditions: 10 µM

For `CO[C@@H]1CN(C)C(=O)c2cc(NC(=O)NC3CCCCC3)ccc2OC[C@@H](C)N(CCc2ccccc2)C[C@H]1C`, which cytotoxicity call is on record?
Its cytotoxicity call is “active”.

Which cytotoxicity call does the source give for `Cc1ccc(S(=O)(=O)N2C[C@H](O)COC[C@H]3O[C@H](CC(=O)N4CCc5ccccc5C4)CC[C@@H]32)cc1` here?
The cytotoxicity call was “inactive”.

`CCOC(=O)CCCCCC(=O)Nc1ccc2c(c1)C(=O)N([C@@H](C)CO)C[C@@H](C)[C@H](CN(C)S(=O)(=O)c1cccs1)OCCCC[C@H](C)O2` was tested. Which cytotoxicity call did it give?
The cytotoxicity call was “inactive”.

For `COc1ccc(CN(C)C[C@@H]2OCCCC[C@@H](C)Oc3ccc(NC(=O)Cc4ccccc4)cc3C(=O)N([C@H](C)CO)C[C@H]2C)cc1`, which cytotoxicity call is on record?
The cytotoxicity call was “inactive”.

How did the cytotoxicity call turn out when `C[C@@H]1CN([C@H](C)CO)C(=O)c2cc(NC(=O)c3ccccc3)ccc2O[C@@H](C)CCCCO[C@@H]1CN(C)C(=O)Cc1ccccc1` was run?
The cytotoxicity call was “inactive”.

With `Cc1noc(C)c1S(=O)(=O)N(C)C[C@@H]1Oc2ccc(NC(=O)Nc3ccccc3)cc2CC(=O)N([C@@H](C)CO)C[C@H]1C` as the compound, how does the cytotoxicity call read?
The cytotoxicity call was “inactive”.

With `C[C@H](CO)N1C[C@H](C)[C@@H](CN(C)Cc2ccc(C(F)(F)F)cc2)Oc2ccc(NC(=O)Nc3ccccc3)cc2C1=O` as the compound, how does the cytotoxicity call read?
The cytotoxicity call was “active”.

Which cytotoxicity call does the source give for `CC(C)NC(=O)Nc1ccc2c(c1)C(=O)N([C@@H](C)CO)C[C@@H](C)[C@@H](CN(C)C(=O)Nc1ccc(F)cc1)OCCCC[C@@H](C)O2` here?
The cytotoxicity call was “inactive”.

How did the cytotoxicity call turn out when `C[C@H](CO)N1C[C@H](C)[C@H](CN(C)Cc2ccc3c(c2)OCO3)Oc2ccc(NC(=O)Nc3ccc(C(F)(F)F)cc3)cc2CC1=O` was run?
Its cytotoxicity call is “active”.

With `C[C@@H]1CN([C@H](C)CO)S(=O)(=O)c2ccc(C#Cc3ccc(F)cc3)cc2O[C@H]1CN(C)S(C)(=O)=O` as the compound, how does the cytotoxicity call read?
The cytotoxicity call was “inactive”.

With `Cc1noc(C)c1S(=O)(=O)N(C)C[C@H]1OCc2cn(nn2)CCCC(=O)N([C@H](C)CO)C[C@@H]1C` as the compound, how does the cytotoxicity call read?
The cytotoxicity call was “inactive”.

How did the cytotoxicity call turn out when `C[C@@H]1CCCCO[C@@H](CN(C)CC2CCCCC2)[C@@H](C)CN([C@@H](C)CO)C(=O)c2cc(N(C)C)ccc2O1` was run?
The cytotoxicity call was “inactive”.

For `C[C@@H]1CN([C@@H](C)CO)S(=O)(=O)c2ccc(C3=CCCC3)cc2O[C@@H]1CN(C)C(=O)c1cnccn1`, which cytotoxicity call is on record?
Its cytotoxicity call is “inactive”.

Which cytotoxicity call does the source give for `COc1ccc(NC(=O)Nc2ccc3c(c2)C(=O)N([C@@H](C)CO)C[C@@H](C)[C@@H](CN(C)Cc2ccc(Oc4ccccc4)cc2)O3)cc1` here?
Its cytotoxicity call is “active”.

How did the cytotoxicity call turn out when `C[C@H](CO)N1C[C@H](C)[C@@H](CN(C)C(=O)Nc2ccc(C(F)(F)F)cc2)Oc2ccc(NC(=O)Nc3ccc(C(F)(F)F)cc3)cc2C1=O` was run?
Its cytotoxicity call is “active”.

`CC(C)NC(=O)Nc1ccc2c(c1)C(=O)N([C@H](C)CO)C[C@@H](C)[C@H](CN(C)C(=O)Nc1cccc3ccccc13)OCCCC[C@H](C)O2` was tested. Which cytotoxicity call did it give?
The cytotoxicity call was “inactive”.

How did the cytotoxicity call turn out when `CN1CCC(Nc2nc(Nc3ccc(Oc4ccccc4)cc3)c3c(O)ncc(Br)c3n2)CC1` was run?
Its cytotoxicity call is “active”.

With `COc1ccc(C[C@H](N)C(=O)N[C@H]2[C@@H](O)[C@@H](n3cnc4c(N(C)C)ncnc43)O[C@@H]2CO)cc1` as the compound, how does the cytotoxicity call read?
Its cytotoxicity call is “active”.

`COc1ccc(S(=O)(=O)Nc2ccc3c(c2)C(=O)N([C@@H](C)CO)C[C@H](C)[C@H](CN(C)C(=O)Nc2cccc4ccccc24)OCCCC[C@H](C)O3)cc1` was tested. Which cytotoxicity call did it give?
The cytotoxicity call was “active”.

Which cytotoxicity call does the source give for `Cc1noc(C)c1NC(=O)N(C)C[C@@H]1Oc2ccc(NC(=O)Cn3cnnn3)cc2C(=O)N([C@H](C)CO)C[C@@H]1C` here?
Its cytotoxicity call is “inactive”.

Which cytotoxicity call does the source give for `CC(C)(c1cc(Br)c(O)c(Br)c1)c1cc(Br)c(O)c(Br)c1` here?
Its cytotoxicity call is “inactive”.

For `C[C@H]1CCCCO[C@@H](CN(C)Cc2ccncc2)[C@@H](C)CN([C@@H](C)CO)C(=O)c2cc(NC(=O)Cc3ccccc3)ccc2O1`, which cytotoxicity call is on record?
Its cytotoxicity call is “inactive”.

For `C[C@H](CO)N1C[C@H](C)[C@@H](CN(C)Cc2ccc(Oc3ccccc3)cc2)Oc2ncc(-c3ccncc3)cc2C1=O`, which cytotoxicity call is on record?
The cytotoxicity call was “inactive”.

Which cytotoxicity call does the source give for `C[C@@H]1CN([C@@H](C)CO)C(=O)c2cc(N(C)C)ccc2O[C@@H](C)CCCCO[C@H]1CN(C)Cc1ccc(C(=O)Nc2ccccc2N)cc1` here?
Its cytotoxicity call is “inactive”.

For `C[C@H]1CCCCO[C@@H](CN(C)C(=O)Nc2ccc(C(F)(F)F)cc2)[C@@H](C)CN([C@@H](C)CO)C(=O)c2cc(NS(=O)(=O)c3cccs3)ccc2O1`, which cytotoxicity call is on record?
Its cytotoxicity call is “inactive”.

Which cytotoxicity call does the source give for `COc1ccc(S(=O)(=O)Nc2ccc3c(c2)C(=O)N([C@@H](C)CO)C[C@H](C)[C@H](CN(C)Cc2ccc(-c4ccccc4)cc2)O3)cc1` here?
The cytotoxicity call was “inactive”.

Which cytotoxicity call does the source give for `Cc1ccc(S(=O)(=O)Nc2ccc3c(c2)C(=O)N([C@H](C)CO)C[C@@H](C)[C@H](CN(C)Cc2ccc(Oc4ccccc4)cc2)O3)cc1` here?
Its cytotoxicity call is “active”.

With `CC(C)NC(=O)N(C)C[C@@H]1Oc2ccc(NC(=O)CCN3CCOCC3)cc2C(=O)N([C@@H](C)CO)C[C@@H]1C` as the compound, how does the cytotoxicity call read?
Its cytotoxicity call is “inactive”.

For `O=C(Cc1ccc(-c2ccccc2)cc1)Nc1c(C(=O)Nc2ccc3c(c2)OCCO3)oc2ccccc12`, which cytotoxicity call is on record?
The cytotoxicity call was “inactive”.

How did the cytotoxicity call turn out when `Cc1noc(C)c1S(=O)(=O)N(C)C[C@H]1OCCCC[C@H](C)Oc2ccc(NS(=O)(=O)c3cn(C)cn3)cc2C(=O)N([C@@H](C)CO)C[C@@H]1C` was run?
The cytotoxicity call was “inactive”.

`COc1ccc(S(=O)(=O)N(C)C[C@@H]2Oc3ccc(NC(=O)Cn4cnnn4)cc3CC(=O)N([C@H](C)CO)C[C@@H]2C)cc1` was tested. Which cytotoxicity call did it give?
The cytotoxicity call was “inactive”.

How did the cytotoxicity call turn out when `C[C@@H]1CN([C@@H](C)CO)C(=O)CCCn2cc(nn2)CO[C@@H]1CN(C)C(=O)C1CC1` was run?
The cytotoxicity call was “inactive”.

How did the cytotoxicity call turn out when `C=C(NC(=O)C(=C)NC(=O)c1csc(C2=N[C@@H]3c4csc(n4)[C@@H]4NC(=O)c5csc(n5)[C@H](C(C)(O)[C@@H](C)O)NC(=O)[C@H]5CSC(=N5)/C(=C/C)NC(=O)[C@H]([C@@H](C)O)NC(=O)c5csc(n5)[C@]3(CC2)NC(=O)[C@@H](C)NC(=O)C(=C)NC(=O)[C@@H](C)NC(=O)[C@@H]([C@H](C)CC)N[C@H]2C=Cc3c([C@@H](C)O)cc(nc3[C@@H]2O)C(=O)O[C@H]4C)n1)C(N)=O` (some centres not stated) was run?
The cytotoxicity call was “inactive”.

For `CC1(C)[C@@H](O[C@H]2O[C@H](C(=O)O)[C@@H](O)[C@H](O)[C@H]2O[C@@H]2O[C@H](C(=O)O)[C@@H](O)[C@H](O)[C@H]2O)CC[C@]2(C)[C@H]3C(=O)C=C4[C@@H]5C[C@@](C)(C(=O)O)CC[C@]5(C)CC[C@@]4(C)[C@]3(C)CC[C@@H]12`, which cytotoxicity call is on record?
The cytotoxicity call was “inactive”.

With `C[C@H]1CCCCO[C@H](CN(C)Cc2ccc(Cl)c(Cl)c2)[C@@H](C)CN([C@@H](C)CO)C(=O)c2cc(NS(C)(=O)=O)ccc2O1` as the compound, how does the cytotoxicity call read?
Its cytotoxicity call is “inactive”.

How did the cytotoxicity call turn out when `O=C(C[C@@H]1C[C@@H]2c3cc(NS(=O)(=O)c4ccc(F)cc4)ccc3O[C@@H]2[C@H](CO)O1)NCc1ccc(Oc2ccccc2)cc1` was run?
Its cytotoxicity call is “inactive”.

With `C[C@H]1CN([C@@H](C)CO)C(=O)c2cccc(NC(=O)C3CC3)c2O[C@H]1CN(C)Cc1ccc(-c2ccccc2)cc1` as the compound, how does the cytotoxicity call read?
Its cytotoxicity call is “inactive”.

`O=C(/C=C/c1ccc(O)c(O)c1)O[C@@H]1C[C@@](O)(C(=O)O)C[C@@H](O)[C@@H]1O` was tested. Which cytotoxicity call did it give?
The cytotoxicity call was “active”.

With `CC(=O)O[C@@H]1CC[C@@]2(C)[C@@H](CC[C@]3(C)[C@@H]2C(=O)C=C2[C@@H]4[C@@H](C)[C@H](C)CC[C@]4(C)CC[C@]23C)[C@@]1(C)C(=O)O` as the compound, how does the cytotoxicity call read?
Its cytotoxicity call is “inactive”.

With `Cc1ccc(S(=O)(=O)Oc2ccc(/N=N/c3ccc(-c4ccc(/N=N/c5c(O)ccc6cc(S(=O)(=O)O)cc(S(=O)(=O)O)c56)c(C)c4)cc3C)cc2)cc1` as the compound, how does the cytotoxicity call read?
Its cytotoxicity call is “inactive”.

Which cytotoxicity call does the source give for `CCOC(=O)n1ncc(C#N)c1N` here?
Its cytotoxicity call is “inactive”.

`COc1ccc(-c2cc(=O)c3c(O)cc(O)cc3o2)cc1` was tested. Which cytotoxicity call did it give?
The cytotoxicity call was “active”.

With `COc1ccc(NC(=O)N(C)C[C@H]2Oc3ccc(NC(=O)Nc4cccc5ccccc45)cc3CC(=O)N([C@H](C)CO)C[C@H]2C)cc1` as the compound, how does the cytotoxicity call read?
Its cytotoxicity call is “inactive”.

`O=C(N/N=C/[C@@H](O)[C@H](O)[C@H](O)CO)c1ccccc1O` was tested. Which cytotoxicity call did it give?
Its cytotoxicity call is “inactive”.

For `C[C@@H]1CN([C@@H](C)CO)C(=O)c2cc(NC(=O)CCCN(C)C)ccc2O[C@H]1CN(C)Cc1ccc(Oc2ccccc2)cc1`, which cytotoxicity call is on record?
Its cytotoxicity call is “inactive”.

For `C[C@@H]1CN([C@@H](C)CO)C(=O)c2ccccc2-c2ccccc2CO[C@@H]1CN(C)C(=O)Nc1ccccc1C(F)(F)F`, which cytotoxicity call is on record?
Its cytotoxicity call is “active”.

Which cytotoxicity call does the source give for `CC(/C=C/C(=O)NO)=C\c1ccccc1OCc1cn(CC(=O)N2CCN(c3ccccc3)CC2)nn1` here?
Its cytotoxicity call is “inactive”.

For `NCC1CCN(Cc2ccccc2)CC1`, which cytotoxicity call is on record?
The cytotoxicity call was “inactive”.

With `CC(C)(C)C(=O)Nc1c[nH]c(=O)[nH]c1=O` as the compound, how does the cytotoxicity call read?
Its cytotoxicity call is “inactive”.

For `COc1ccc(/C=C/CN(C/C=C/c2ccc(OC)cc2)CCCNS(=O)(=O)c2cccc3cnccc23)cc1`, which cytotoxicity call is on record?
Its cytotoxicity call is “inactive”.

With `Cc1cc(C)nc(C#N)n1` as the compound, how does the cytotoxicity call read?
Its cytotoxicity call is “inactive”.

With `C[C@@H]1CCCCO[C@H](CN(C)S(=O)(=O)c2ccc(Cl)cc2)[C@@H](C)CN([C@H](C)CO)C(=O)c2cc(NC(=O)C3CCCCC3)ccc2O1` as the compound, how does the cytotoxicity call read?
Its cytotoxicity call is “inactive”.

For `C[C@@H]1CN([C@H](C)CO)C(=O)c2cc(NS(=O)(=O)c3cccs3)ccc2O[C@@H]1CN(C)Cc1ccc(Oc2ccccc2)cc1`, which cytotoxicity call is on record?
The cytotoxicity call was “active”.

For `C[C@H](CO)N1C[C@H](C)[C@H](CN(C)CC2CC2)Oc2ccc(NS(=O)(=O)c3ccc(F)cc3)cc2C1=O`, which cytotoxicity call is on record?
Its cytotoxicity call is “inactive”.

Which cytotoxicity call does the source give for `CC(C)NC(=O)Nc1ccc2c(c1)C(=O)N([C@@H](C)CO)C[C@@H](C)[C@@H](CN(C)S(=O)(=O)c1cn(C)cn1)OCCCC[C@@H](C)O2` here?
Its cytotoxicity call is “inactive”.

For `C[C@@H]1COC(=O)[C@@H](NC(=O)OCC2c3ccccc3-c3ccccc32)CC=CC[C@H](CC(=O)NCCO)C(=O)N1`, which cytotoxicity call is on record?
Its cytotoxicity call is “inactive”.

With `C[C@@H]1CN([C@H](C)CO)C(=O)Cc2cc(NC(=O)Nc3cccc4ccccc34)ccc2O[C@H]1CN(C)C(=O)NC1CCCCC1` as the compound, how does the cytotoxicity call read?
Its cytotoxicity call is “inactive”.

`C[C@@H]1CN([C@H](C)CO)C(=O)c2cc(NC(=O)Nc3ccc(F)cc3)ccc2O[C@@H](C)CCCCO[C@@H]1CN(C)S(=O)(=O)c1ccc(Cl)cc1` was tested. Which cytotoxicity call did it give?
The cytotoxicity call was “inactive”.

How did the cytotoxicity call turn out when `COc1ccc2c3c([nH]c2c1)[C@H](CO)N(Cc1ccc(cc1)Cl)C[C@]13CCN(CCc2ccccc2)CC1` was run?
Its cytotoxicity call is “active”.

Which cytotoxicity call does the source give for `C[C@H]1CN([C@@H](C)CO)C(=O)c2cccc(NS(=O)(=O)c3ccc(F)cc3)c2O[C@@H]1CN(C)S(=O)(=O)c1cccs1` here?
The cytotoxicity call was “inactive”.

`COc1ccc(CNC(=O)C[C@@H]2CC[C@H]3[C@@H](COC[C@H](O)CN3S(=O)(=O)c3ccc(OC)cc3)O2)cc1` was tested. Which cytotoxicity call did it give?
Its cytotoxicity call is “inactive”.

How did the cytotoxicity call turn out when `C[C@@H]1CN([C@H](C)CO)C(=O)Cc2cc(NC(=O)CCC(F)(F)F)ccc2O[C@@H]1CN(C)Cc1ccc(C(F)(F)F)cc1` was run?
Its cytotoxicity call is “inactive”.

`COc1ccc(C[C@@H](N)C(=O)N[C@@H]2[C@@H](O)[C@@H](n3cnc4c(N(C)C)ncnc43)O[C@@H]2CO)cc1` was tested. Which cytotoxicity call did it give?
Its cytotoxicity call is “active”.

Which cytotoxicity call does the source give for `COc1ccc(S(=O)(=O)Nc2ccc3c(c2)CC(=O)N([C@@H](C)CO)C[C@@H](C)[C@H](CN(C)Cc2ccc(C(=O)O)cc2)O3)cc1` here?
The cytotoxicity call was “inactive”.

`CO[C@@H]1CN(C)C(=O)c2cc(NC(=O)Nc3ccccc3)ccc2OC[C@@H](C)N(C(=O)CN(C)C)C[C@H]1C` was tested. Which cytotoxicity call did it give?
The cytotoxicity call was “inactive”.

With `Cc1cc(O)cc(=O)o1` as the compound, how does the cytotoxicity call read?
The cytotoxicity call was “inactive”.

How did the cytotoxicity call turn out when `O=C(C[C@@H]1CC=CCC[C@@H](Cc2ccc(F)cc2)C(=O)OCCNC1=O)N[C@@H](CO)Cc1ccccc1` was run?
The cytotoxicity call was “inactive”.

For `C[C@@H]1CN([C@@H](C)CO)C(=O)c2cc(NC(=O)Nc3ccc(C(F)(F)F)cc3)ccc2O[C@@H](C)CCCCO[C@H]1CN(C)CC1CCCCC1`, which cytotoxicity call is on record?
Its cytotoxicity call is “inactive”.

For `C[C@@H]1CN([C@@H](C)CO)C(=O)c2cc(NS(=O)(=O)c3ccc(Cl)cc3)ccc2O[C@H]1CN(C)Cc1ccc(Oc2ccccc2)cc1`, which cytotoxicity call is on record?
The cytotoxicity call was “inactive”.
